From PubChem BioAssay AID1159580 (chemical genetic matrix, 2015)
About 2,000 (36%) of roughly 5,500 compounds were called active. Inconclusive results (about 18%) are left out. Cut-off read from the data, not from the text of the source: active = normalized growth mostly below about 0.91 (no sharp cut-off); inconclusive = no clear call, values can overlap the other calls; inactive = mostly above about 0.92. Some of the results follow.

Test: chemical genetic growth profiling, strain panel (AID 1159580);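 note: tested at 20 µM; growth read once vehicle control cultures reached saturation at 30 °C; 1 = growth at the plate median or of vehicle wells; lower values mean less growth of the strain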
Conditions: growth OD
[1] = S. cerevisiae deletion strains, locus YDL101C, strain DUN1, active compounds read low
[2] = S. cerevisiae deletion strains, locus YHR030C, strain SLT2, active compounds read low

Measured: normalized growth

N/C(=N/OCc1c(F)cccc1Cl)c1ccc(Cl)cc1
inactive: S. cerevisiae deletion strains, locus YAR019C, strain CDC15, active compounds read low 0.914 | S. cerevisiae deletion strains, locus YBL105C, strain PKC1, active compounds read low 0.922 | S. cerevisiae deletion strains, locus YBR135W, strain CKS1, active compounds read low 0.929 | S. cerevisiae deletion strains, locus YBR136W, strain MEC1, active compounds read low 0.92 | S. cerevisiae deletion strains, locus YBR160W, strain CDC28, active compounds read low 0.932 | S. cerevisiae deletion strains, locus YDL017W, strain CDC7, active compounds read low 0.921 | S. cerevisiae deletion strains, locus YDL028C, strain MPS1, active compounds read low 0.93 | [1] 0.921 | S. cerevisiae deletion strains, locus YDL108W, strain KIN28, active compounds read low 0.922 | S. cerevisiae deletion strains, locus YDL132W, strain cdc53, active compounds read low 0.95 | S. cerevisiae deletion strains, locus YDL214C, strain PRR2, active compounds read low 0.91 | S. cerevisiae deletion strains, locus YDR052C, strain DBF4, active compounds read low 0.941 | S. cerevisiae deletion strains, locus YDR054C, strain cdc34, active compounds read low 0.905 | S. cerevisiae deletion strains, locus YDR226W, strain ADK1, active compounds read low 0.905 | S. cerevisiae deletion strains, locus YDR477W, strain SNF1, active compounds read low 0.92 | S. cerevisiae deletion strains, locus YER123W, strain YCK3, active compounds read low 0.934 | S. cerevisiae deletion strains, locus YER133W, strain GLC7, active compounds read low 0.912 | S. cerevisiae deletion strains, locus YFL009W, strain cdc4, active compounds read low 0.913 | S. cerevisiae deletion strains, locus YFL029C, strain CAK1, active compounds read low 0.922 | S. cerevisiae deletion strains, locus YFR003C, strain YPI1, active compounds read low 0.924 | S. cerevisiae deletion strains, locus YFR019W, strain FAB1, active compounds read low 0.914 | S. cerevisiae deletion strains, locus YFR028C, strain CDC14, active compounds read low 0.94 | S. cerevisiae deletion strains, locus YGR040W, strain KSS1, active compounds read low 0.919 | S. cerevisiae deletion strains, locus YGR052W, strain FMP48, active compounds read low 0.925 | S. cerevisiae deletion strains, locus YGR092W, strain DBF2, active compounds read low 0.824 | S. cerevisiae deletion strains, locus YHR082C, strain KSP1, active compounds read low 0.974 | S. cerevisiae deletion strains, locus YHR205W, strain SCH9, active compounds read low 0.765 | S. cerevisiae deletion strains, locus YIL147C, strain SLN1, active compounds read low 0.916 | S. cerevisiae deletion strains, locus YJL095W, strain BCK1, active compounds read low 0.842 | S. cerevisiae deletion strains, locus YJL128C, strain PBS2, active compounds read low 0.945 | S. cerevisiae deletion strains, locus YJL157C, strain FAR1, active compounds read low 0.929 | S. cerevisiae deletion strains, locus YJR016C, strain ILV3, active compounds read low 0.929 | S. cerevisiae deletion strains, locus YJR066W, strain TOR1 (second series), active compounds read low 0.962 | S. cerevisiae deletion strains, locus YJR066W, strain TOR1, active compounds read low 0.93 | S. cerevisiae deletion strains, locus YKL048C, strain ELM1, active compounds read low 0.903 | S. cerevisiae deletion strains, locus YKL067W, strain YNK1, active compounds read low 0.923 | S. cerevisiae deletion strains, locus YKL101W, strain HSL1, active compounds read low 0.911 | S. cerevisiae deletion strains, locus YKL193C, strain SDS22, active compounds read low 0.907 | S. cerevisiae deletion strains, locus YKL203C, strain TOR2, active compounds read low 0.997 | S. cerevisiae deletion strains, locus YLR133W, strain CKI1, active compounds read low 0.935 | S. cerevisiae deletion strains, locus YLR403W, strain SFP1, active compounds read low 0.847 | S. cerevisiae deletion strains, locus YML070W, strain DAK1, active compounds read low 0.909 | S. cerevisiae deletion strains, locus YMR001C, strain CDC5, active compounds read low 0.916 | S. cerevisiae deletion strains, locus YMR205C, strain PFK2 (second series), active compounds read low 0.886 | S. cerevisiae deletion strains, locus YMR277W, strain FCP1, active compounds read low 0.919 | S. cerevisiae deletion strains, locus YNL006W, strain LST8, active compounds read low 0.928 | S. cerevisiae deletion strains, locus YNL020C, strain ARK1, active compounds read low 0.926 | S. cerevisiae deletion strains, locus YNL161W, strain CBK1, active compounds read low 0.916 | S. cerevisiae deletion strains, locus YNL183C, strain NPR1, active compounds read low 0.956 | S. cerevisiae deletion strains, locus YNL207W, strain RIO2, active compounds read low 0.903 | S. cerevisiae deletion strains, locus YNL222W, strain SSU72, active compounds read low 0.933 | S. cerevisiae deletion strains, locus YNL307C, strain MCK1 (second series), active compounds read low 0.917 | S. cerevisiae deletion strains, locus YOL078W, strain AVO1, active compounds read low 0.915 | S. cerevisiae deletion strains, locus YOL136C, strain PFK27, active compounds read low 0.901 | S. cerevisiae deletion strains, locus YOR061W, strain CKA2, active compounds read low 0.966 | S. cerevisiae deletion strains, locus YOR119C, strain RIO1, active compounds read low 0.983 | S. cerevisiae deletion strains, locus YOR231W, strain MKK1, active compounds read low 0.932 | S. cerevisiae deletion strains, locus YOR329C, strain SCD5, active compounds read low 0.915 | S. cerevisiae deletion strains, locus YPL031C, strain PHO85, active compounds read low 0.902 | S. cerevisiae deletion strains, locus YPL153C, strain RAD53, active compounds read low 0.933 | S. cerevisiae deletion strains, locus YPL204W, strain HRR25, active compounds read low 0.908 | S. cerevisiae deletion strains, locus YPL209C, strain IPL1, active compounds read low 0.919 | S. cerevisiae deletion strains, locus YPR025C, strain CCL1, active compounds read low 0.926 | S. cerevisiae deletion strains, locus YPR106W, strain ISR1, active compounds read low 0.915 | S. cerevisiae deletion strains, locus YPR111W, strain DBF20, active compounds read low 0.911 | S. cerevisiae deletion strains, strain NNK1, active compounds read low 0.899 | S. cerevisiae deletion strains, strain TSCII, active compounds read low 0.91
active: [2] 0.721 | S. cerevisiae deletion strains, locus YHR079C, strain IRE1, active compounds read low 0.326 | S. cerevisiae deletion strains, locus YLR113W, strain HOG1, active compounds read low 0.785 | S. cerevisiae deletion strains, locus YPL256C, strain CLN2, active compounds read low 0.767

N=C(N)SCc1c(F)cccc1Cl
inactive: S. cerevisiae deletion strains, locus YAL013W, strain DEP1, active compounds read low 0.996 | S. cerevisiae deletion strains, locus YBR229C, strain ROT2, active compounds read low 0.986 | S. cerevisiae deletion strains, locus YCL061C, strain MRC1, active compounds read low 1.01 | [1] 0.968 | S. cerevisiae deletion strains, locus YDL134C, strain PPH21, active compounds read low 1 | S. cerevisiae deletion strains, locus YDR150W, strain NUM1, active compounds read low 0.984 | S. cerevisiae deletion strains, locus YEL061C, strain CIN8, active compounds read low 0.98 | S. cerevisiae deletion strains, locus YGR078C, strain PAC10, active compounds read low 0.989 | S. cerevisiae deletion strains, locus YGR229C, strain SMI1, active compounds read low 0.998 | [2] 0.947 | S. cerevisiae deletion strains, locus YHR087W, strain rtc3, active compounds read low 0.978 | S. cerevisiae deletion strains, locus YJR043C, strain POL32, active compounds read low 0.99 | S. cerevisiae deletion strains, locus YJR075W, strain HOC1, active compounds read low 0.991 | S. cerevisiae deletion strains, locus YKL190W, strain CNB1, active compounds read low 0.983 | S. cerevisiae deletion strains, locus YLR039C, strain RIC1, active compounds read low 0.978 | S. cerevisiae deletion strains, locus YLR058C, strain SHM2 (second series), active compounds read low 0.986 | S. cerevisiae deletion strains, locus YLR085C, strain ARP6, active compounds read low 0.993 | S. cerevisiae deletion strains, locus YLR262C, strain YPT6, active compounds read low 0.989 | S. cerevisiae deletion strains, locus YML094W, strain GIM5, active compounds read low 0.935 | S. cerevisiae deletion strains, locus YMR219W, strain ESC1, active compounds read low 1 | S. cerevisiae deletion strains, locus YMR263W, strain SAP30, active compounds read low 1.04 | S. cerevisiae deletion strains, locus YNL128W, strain TEP1, active compounds read low 0.968 | S. cerevisiae deletion strains, locus YNL153C, strain GIM3, active compounds read low 1.01 | S. cerevisiae deletion strains, locus YNL298W, strain CLA4 (second series), active compounds read low 0.96 | S. cerevisiae deletion strains, locus YNL322C, strain KRE1, active compounds read low 0.982 | S. cerevisiae deletion strains, locus YNR030W, strain Alg12, active compounds read low 0.975 | S. cerevisiae deletion strains, locus YPL055C, strain LGE1, active compounds read low 0.956 | S. cerevisiae deletion strains, locus YPL241C, strain CIN2, active compounds read low 1.12 | S. cerevisiae deletion strains, locus YPR135W, strain CTF4, active compounds read low 0.896 | S. cerevisiae strains, strain wild type, active compounds read low 0.986
